Screening data as filed in PubChem BioAssay.
HCV inh – HCV inhibition. Huh7.5.1 HCVcc-Cre infection, luciferase reporter, 44 h. Potency, µM (highest dose often 41.8 µM), for the others: at the highest dose activity change, negative = inhibition, hits mostly inhibitors. 340,000 compounds, 3.4% hits; further: potency means the concentration at half of the fitted maximal effect; on the % scale 0 is the no-effect control and ±100 the full control effect
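A cell-based infection assay in which seeded cells (1,000 per well) receive test compound after 4 h, are inoculated with HCVcc-Cre at approximately 0.5 moi, and are incubated 44 h before luminescence detection.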
Pf growth 48h – P. falciparum growth inhibition at 48 hours (one generation). 310,000 compounds, 5.9% hits. P. falciparum luciferase growth in erythrocytes, 48 h. AID 504832. Potency, µM (highest dose often 28.7 µM), for inactives: top-dose activity change, negative = inhibition, usual class: inhibitors; further: potency means the concentration at half of the fitted maximal effect; on the % scale 0 is the no-effect control and ±100 the full control effect
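In quantitative HTS format, infected erythrocytes bearing luciferase-reporter parasites were treated for a single generation at 37 C. Luminescence after adding detection reagent served as the growth measure.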
Pf growth 96h – inhibits malaria parasite growth, 96 h. P. falciparum luciferase reporter growth, 96 h. Potency, µM (highest dose often 28.7 µM), for inactives: at the top dose activity change, negative = inhibition, usual class: inhibitors. 320,000 compounds, 6.9% hits. AID 504834; further: potency means the concentration at half of the fitted maximal effect; on the % scale 0 is the no-effect control and ±100 the full control effect
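Readout is luminescence from an integrated firefly luciferase in P. falciparum. Red cells, 2% hematocrit and 0.05% parasitemia final, were cultured with compound through two parasite generations (96 hours) at 37 C, 5% CO2.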
Shiga inhibitor – inhibitors of Shiga toxin in Vero cells | Vero cells, Shiga toxin protein synthesis inhibition reporter | inhibition, % at 38.7 µM | 290,000 compounds, 9.2% hits | AID 2315; in the data active means inhibition mostly above about 28%, no sharp cut-off; inactive means mostly below about 43%; further: 0% is about no effect
Cycloheximide cs – affects cycloheximide protein synthesis inhibition readout, counter-screen. cell reporter, cycloheximide protein synthesis inhibition counterscreen. max response, %. 300,000 compounds, 12% hits; in the data active means max response mostly above about 13%, no sharp cut-off; inactive means mostly below about 14%; further: read at 38.3 µM for the half of the compounds with a filed dose; 0% is about no effect
AMA1-RON2 inh – inhibitors of Plasmodium falciparum AMA1-RON2 interaction; AlphaScreen AMA1-biotinylated RON2 peptide binding; AID 720542; Potency, µM (series often up to 58.2 µM), for inactives: at the top dose activity change, negative = inhibition, actives largely listed as inhibitors; 360,000 compounds, 0.2% hits;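 further: potency means the concentration at half of the fitted maximal effect; 0% = vehicle wells and -100% = peptide control; nearly all actives have a fitted effect of over 45% in size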
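AMA1 (3D7) with his tag at 25 nM final met compounds first, then biotinylated RON2 peptide at 25 nM; detection used donor plus acceptor beads, 10 µg/mL apiece, read by AlphaScreen after 30 min at room temperature.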
* marks the source's active call; other numbers are inactive results; i = inactive; ? = inconclusive; / = no result given; [ ] = another dose, or the depositor's remark. The list is not random: actives were taken first. Their share in the collection is about 21%. Unless noted, the call rests on the fitted dose curve; in most records, active means well fitted curve in the direction sought with a large enough effect; inconclusive means small, poorly fitted or top-dose-only effect, or another doubt; inactive means no such curve, though single readings can be large; an effect the other way counts as inactive or inconclusive.

SMILES	HCV inh	Pf growth 48h	Pf growth 96h	Shiga inhibitor	Cycloheximide cs	AMA1-RON2 inh
C=CCC[C@H](CCCCC)OC(=O)/C=C/[C@@H](O)[C@H](O)C[C@@H](O)CC=C	/	/	/	/	/	9.6%
Cc1cc2oc(=O)c(CC(=O)NCCCO)c(C)c2c2occ(C(C)(C)C)c12	-11.5%	-0.5%[0.00184 µM]	10.1%	-2.7	8.2	-10.8%
O=C(NCCCc1ccccc1)c1cccc(Br)c1	?	/	/	/	/	16.4%
Cc1cc(C)n(CCN(C)C(=O)CCc2nnc(-c3ccc4c(c3)OCO4)o2)n1	-4.6%	-26.0%	0.2%	48.3	9.7*	1.3%
COCC(=O)N1CCCC(N(C)CCc2ccc(OC)c(OC)c2)C1 (stereo not given)	8.9%	3.3%	138.5%	/	18.0*	-0.9%
O=C(OCC(=O)N1CCc2ccccc2C1)c1ccc(Cl)c([N+](=O)[O-])c1	-13.5%	?	-18.3%	/	/	-10.9%
COc1ccccc1/C=N/Nc1cc(C)nc(N2CCOCC2)n1	-28.1%	?	?	22.3	24.0*	-11.9%
CCCc1cc(=O)oc2cc(OC(C)C(=O)NCc3ccccn3)c(Cl)cc12 (stereo not given)	-9.4%	-7.8%	10.4µM*	10.2	-11.8	13.1%
O=C(CSc1nc2ccc(Cl)cc2[nH]1)NCCc1ccc(Cl)cc1	-8.7%	-1.7%	9.9%	-12.6	37.0*	-9.6%[11.6 µM]
COc1ccc(C)cc1NC(=O)CN(C)S(=O)(=O)c1ccc2c(c1)c(=O)n(C)c(=O)n2C	14.6%	2.5%	1.5%	1.3	1.4	-3.9%
Cc1ccc(C[n+]2ccccc2)cc1	4.47µM*	9.28µM*	?	/	/	-3.7%
Cc1cccc(NC(=O)CSc2nccn2Cc2ccco2)c1C	12.7%	26.0%	44.7%	53.3	17.7*	10.2%
O=C(NC1=NCCS1)c1sc2cc(F)ccc2c1Cl	-6.7%	141.5%	75.7%	96.2*	76.9*	45.0%
COc1ccccc1NCCC(=O)OCC(=O)Nc1ccccc1F	35.8%	/	/	/	/	-3.0%[11.6 µM]
O=S(=O)(c1ccccc1F)N1CCCc2ccccc21	-16.2%	?	?	-7.7	-4.5	4.4%
O=C(CN1C(=O)NC(CCc2ccccc2)C1=O)Nc1ccc(F)c(F)c1F (stereo not given)	2.0%	/	/	/	/	-0.8%
CCn1cc(CN2CCC(n3nccc3NC(=O)C(OC)c3ccccc3)CC2)cn1 (stereo not given)	22.3%	/	/	/	/	21.5%
OCCNc1nc(NCc2ccccc2)c2ccccc2n1	-25.7%	?	11.7µM*	-4.5	-1.4	-1.7%
O=C1CCCCC1Sc1nnc(Nc2ccccc2)s1 (stereo not given)	-1.7%	247.7%	70.6%	98.8*	38.3*	-15.3%
COc1ccc(NC(=O)C2C3CC/C=C\CCC32)cc1 (stereo not given)	?	26.0%	48.0%	57.0*	23.7*	-7.6%
CC(C)CC(O)C1CCN(C(=O)CCc2nnc(-c3ccccc3)o2)CC1 (stereo not given)	7.8%	15.7%	-8.6%	-6.2	-2.9	0.0%
O=C(CSc1ccc(-c2ccncc2)nn1)N1CCN(c2ccccc2)CC1	?	15.1%	?	15.2	-3.0	-24.7%
Cc1cc(C)c2nc(SC3CCOC3=O)cc(C)c2c1 (stereo not given)	-7.5%	4.9%	35.8%	-3.9	-1.3	4.2%
COCCN(C(=O)c1ccc2c(c1)S(=O)(=O)N=C1CCCCCN12)c1c(N)n(CC(C)C)c(=O)[nH]c1=O	19.0%	/	/	/	/	3.1%
Cc1ccc(Cl)cc1-c1cc(C(=O)NCc2cc(C(F)(F)F)cc(C(F)(F)F)c2)[nH]n1	/	/	/	/	/	13.9%
SMILES	HCV inh	Pf growth 48h	Pf growth 96h	Shiga inhibitor	Cycloheximide cs	AMA1-RON2 inh
Cc1ccc(/C=C/C(=O)N2CCc3ccccc3C2)cc1	17.6%	/	34.0%	12.3	11.4*	-0.2%
COc1cccc(/C=C2\SC(=S)N(CCCC(=O)Nc3ccc(C(=O)O)cc3)C2=O)c1	-11.3%	?	8.28µM*	10.9	17.2	-1.5%
CCOc1ccc(C(C(=O)NC2CCCCC2)N(C(=O)c2ccco2)c2ccc(-n3cnnn3)c(C)c2)cc1 (stereo not given)	?	?	88.9%	-3.4	-3.9	1.8%
CCc1ccc(C2=NN(CCC(=O)NC3CCCCCC3)C(=O)CC2)cc1	10.7%	?	10.4µM*	-5.9	-2.5	-3.3%
CC(=O)NNc1ncnc2c1cnn2-c1ccccc1	23.1%	?	?	12.2	10.8	46.9%
CCOc1ccc(C(C)=O)cc1CSc1nnc(N)s1	-18.6%	-3.7%	-15.0%	-10.5	-1.3	1.8%
CNC(=O)c1cc2cccc(OC)c2oc1=O	18.5%	-2.8%	-2.0%	-5.4	-0.3	0.4%
Cc1ccc(S(=O)(=O)N/N=C/c2ccc(C(=O)O)cc2)cc1	19.3%	30.5%	11.7µM*	-9.6	0.0	-3.4%
CC1CCN(c2nc(CN3CCCCC3)nc3scc(-c4ccccc4)c23)CC1	?	2.33µM*	1.47µM*	18.3	-1.7	-14.4%
N#Cc1cccc(C2CC(OCCF)=CC(=O)O2)c1 (stereo not given)	/	/	/	/	/	4.9%
O=C1C[C@@H]2c3c(cccc3CN1Cc1ccc(Br)cc1)C[C@@H](O)[C@H]2O	7.3%	/	/	/	/	-5.7%
COc1ccccc1CNS(=O)(=O)c1c(C)cc(C)cc1C	/	/	/	/	/	-8.5%
O=C(Nc1cccnc1)Nc1ccc(Br)cc1Cl	11.2µM*	?	/	55.8*	28.7*	8.5%
CN(C)/C=C1\SC(=S)N(c2ccc(Br)cc2)C1=O	1.0%	2.33µM*	75.2%	46.2*	33.5*	-11.4%
COc1ccc(S(=O)(=O)N(C)CC(=O)N2CCN(c3ccccc3)CC2)cc1	8.1%	-24.2%	2.0%	1.5	-1.9	-2.2%
COC(=O)c1ccc[n+](CC(=O)c2ccc(Br)cc2)c1	-6.6%	?	?	-0.5	0.3	-1.7%
Cc1cccc(OCCSc2nncn2C)c1	-16.5%	64.6%	-7.8%	35.4	32.8*	7.3%
CN(C)c1ccc(/C=C/[N+](=O)[O-])cc1	9.7%	19.2%	-0.3%	8.1	-1.0	-7.0%
CCCCC(=O)NC(c1ccccc1OC)c1ccc2cccnc2c1O (stereo not given)	2.24µM*	1.85µM*	2.08µM*	1.8	-1.2	-20.0%
COC(=O)c1sccc1N/N=C/c1cccc(Oc2ccccc2)c1	-8.3%	205.1%	17.6%	38.3*	39.6*	-14.8%
CCC(=O)N1CCN(c2ccc(NC(=O)COc3ccccc3[N+](=O)[O-])cc2)CC1	11.2µM*	?	25.7%	-5.9	0.8	0.6%
